# Source: PubChem (several laboratories)
# Bim-Bcl-B: inhibitors of Bim-Bcl-B interaction, human; AID 951; hit rate 0.073% among 190,000; inhibition, % at 10 µM; bead-based flow cytometry, Bim peptide-Bcl-B binding; Q9HD36;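 note: 0% = tracer peptide without compound and 100% = reference inhibitor peptide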
# Bcl-XL Bim block: disrupts Bim peptide binding to human Bcl-XL | inhibition, % at 10 µM | bead flow cytometry, fluorescence | hit rate 0.04% among 190,000
# Target sequence (Q07817 whole entry, looked up): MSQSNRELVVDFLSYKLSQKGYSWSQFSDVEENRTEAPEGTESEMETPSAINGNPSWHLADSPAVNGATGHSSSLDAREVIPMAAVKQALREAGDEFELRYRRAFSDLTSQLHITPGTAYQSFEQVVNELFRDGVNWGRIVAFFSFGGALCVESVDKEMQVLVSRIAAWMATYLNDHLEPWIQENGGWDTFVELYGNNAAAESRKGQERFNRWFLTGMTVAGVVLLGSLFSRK
# Bfl-1 Bim block: human Bim-Bfl-1 interaction inhibition; Q16548; Bead-based flow cytometry, Bim-Bfl-1 binding inhibition; inhibition, % at 10 µM; hit rate 0.12% among 190,000; AID 1008;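 note: 0% = wells without compound plus tracer and 100% = blocker peptide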
# Bcl-W Bim block: human Bim-Bcl-W interaction inhibition | Q92843 | bead-based flow cytometry, Bim peptide-Bcl-W binding | inhibition, % at 10 µM | hit rate 0.02% among 190,000 | AID 952;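 note: 0% = bound tracer without compound and 100% = peptide blocker; higher means less fluorescent Bim peptide bound to Bcl-W beads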
# Target sequence (Q92843 whole entry, looked up): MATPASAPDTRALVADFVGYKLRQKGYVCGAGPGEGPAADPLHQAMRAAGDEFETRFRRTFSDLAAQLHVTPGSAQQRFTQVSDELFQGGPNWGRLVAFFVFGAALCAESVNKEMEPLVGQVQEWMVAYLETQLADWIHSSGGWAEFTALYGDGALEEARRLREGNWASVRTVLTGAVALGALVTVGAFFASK
# Wee1 stabilizer: inhibitors of human Wee1 degradation; hit rate 1.2% among 220,000; reporter increase, % at 5 µM; P30291; HeLa Luc-Wee1K328M stability, luciferase luminescence; 100% = proteasome inhibitor MG132 effect;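 active = activation above the mean of all tested compounds plus 3 SD, set per screening run, cut at about 8.8% in these data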;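 note: cells exposed to compound for 20 h before luminescence read; 0% = DMSO alone and 100% = MG132 at 30 µM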
# Bcl-2 Bim block: inhibitors of Bim-Bcl-2 interaction, human; Bead-based flow cytometry, Bim peptide-Bcl-2 binding; inhibition, % at 10 µM; hit rate 0.06% among 190,000; in the data active = inhibition above about 40%;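 note: 0% = no compound wells with probe peptide and 100% = reference peptide inhibitor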
# Target sequence (P10415 whole entry, looked up): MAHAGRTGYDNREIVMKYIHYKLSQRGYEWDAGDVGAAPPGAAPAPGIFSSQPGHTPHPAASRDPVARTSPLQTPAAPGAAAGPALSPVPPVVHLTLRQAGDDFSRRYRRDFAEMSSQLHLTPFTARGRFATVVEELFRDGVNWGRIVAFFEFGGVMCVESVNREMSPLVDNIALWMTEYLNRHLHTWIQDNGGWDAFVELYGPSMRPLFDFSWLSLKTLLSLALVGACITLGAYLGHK
# Wee1 degr conf: human Wee1 degradation inhibition, confirmation. shares compounds with Wee1 stabilizer. HeLa Luc-Wee1K328M degradation, luminescence; vehicle 0%, proteasome-blocked wells 100%. activation, % at 5 µM. hit rate 4% among 1,100; in the data active = activation above about 8.9%
# Numbers without * were called inactive; . = no result shown; ! = a repeat was not active. An excerpt weighted towards active compounds, which were near 1.4% of everything screened. Cut-off read from the data, not from the text of the source, unless noted: active = inhibition above about 40%.
SMILES,Bim-Bcl-B,Bcl-XL Bim block,Bfl-1 Bim block,Bcl-W Bim block,Wee1 stabilizer,Bcl-2 Bim block,others
Cc1ccc(S(=O)(=O)CC(=O)c2cc(C)c(OC(=O)N(C)C)c(C)c2)cc1,-5.0,-3.0,-4.0,-4.0,2.9,-5.0,
CCN1CCN(Cc2cc(C(C)(C)C)c(O)c(C(C)(C)C)c2)CC1,-3.0,-3.0,-1.0,1.0,-2.7,-3.0,
O=C1NC(=O)C(=Cc2ccc(-c3cc(Cl)ccc3[N+](=O)[O-])o2)C(=O)N1,3.0,-2.0,45.0*,8.0,0.2,9.0,
COc1cc(CN=C(C)c2c(O)n(C)c(=O)n(C)c2=O)cc(OC)c1,.,.,.,.,9.0*,.,
CC(=O)OC1(c2ccccc2)CC(C(C)(C)C)CN(C(C)(C)C)C1 (stereo not given),0.0,1.0,0.0,0.0,14.5*,0.0,Wee1 degr conf=5.9
CCOc1ccc(N2C(=O)NC(=O)/C(=C/c3cnc(SC)nc3)C2=O)cc1,-2.0,-3.0,-3.0,1.0,10.1*,0.0,
Cc1nc2c(c(=O)[nH]1)C(c1ccc([N+](=O)[O-])cc1)c1c(c3ccccc3oc1=O)O2 (stereo not given),.,.,.,.,-3.2,.,
O=c1[nH]c(=S)n(C2CC2)c(O)c1/C=N/Nc1cccc2ccccc12,-7.0,-8.0,-1.0,-4.0,8.9*,-4.0,
CC(=NCc1ccc(F)cc1)c1c(O)n(C)c(=O)n(C)c1=O,-2.0,0.0,-6.0,0.0,-1.2,-5.0,
CCCCn1c(O)c(C(=O)/C=C/c2c[nH]c3ccccc23)c(=O)[nH]c1=O,.,.,.,.,4.4,.,
O=C(C[N+]12CCC(CC1)C(CO)C2)c1ccc([N+](=O)[O-])cc1 (stereo not given),-6.0,-1.0,0.0,2.0,14.2*,1.0,Wee1 degr conf=3.1
CCOc1ccc([N+](=O)[O-])cc1CNCCc1ccccc1,-2.0,-4.0,-6.0,1.0,11.0*,-2.0,Wee1 degr conf=-1.8
Cc1ccc(-c2nn(Cc3ccccc3)cc2C=O)cc1C,-6.0,-4.0,-2.0,0.0,2.6,-6.0,
Clc1ccc(Cn2ccnc2)cn1,-1.0,0.0,-3.0,0.0,3.5,-2.0,
CN(C)c1ccc(C=C2C(=O)NC(=O)NC2=O)cc1[N+](=O)[O-],7.0,5.0,48.0*,16.0,-2.1,13.0,
CS(=O)(=O)NNP(=O)(NNS(C)(=O)=O)NC(=O)c1ccc(Br)cc1,.,.,.,.,-1.2,.,
CN(C)C1(CNC(=O)c2ccc(Cl)c(S(=O)(=O)NCc3ccco3)c2)CCCCC1,-2.0,-3.0,-8.0,0.0,15.3*,-3.0,
C=C1C2C[C@H](O)C(C)(C)[C@@]2(O)[C@H](O)C[C@]23C[C@@](C)(O)[C@H](CC[C@H]12)[C@H]3OC(C)=O (stereo not given in full),1.0,0.0,-2.0,1.0,-0.9,0.0,
CCC(=NCC1CCCO1)c1c(O)n(Cc2ccccc2)c(=O)[nH]c1=O (stereo not given),-5.0,-4.0,-19.0,0.0,-0.1,-8.0,
Cc1ccc(-c2nn(Cc3ccccc3)cc2C=O)cc1,-4.0,-5.0,0.0,-1.0,9.1*,0.0,
Cn1c(=O)c2c(ncn2CCCl)n(C)c1=O,0.0,1.0,-1.0,1.0,-2.2,0.0,
COc1ccc(CN2CCN(c3ccccc3F)CC2)cc1O,-6.0,-17.0,-6.0,3.0,0.1,-8.0,
COc1ccc(-c2cc(=NCCCCCC(=O)O)c3cc(C)ccc3o2)cc1,8.0,8.0,-1.0,5.0,16.6*,2.0,Wee1 degr conf=3.2
CC(NCc1ccc(Cl)cc1Cl)C(O)c1ccccc1 (stereo not given),-3.0,-3.0,-2.0,-2.0,-0.3,-1.0,
Cc1cc(C(=O)CS(=O)(=O)c2ccccc2)cc(C)c1OC(=O)N(C)C,0.0,-4.0,-1.0,0.0,10.0*,-2.0,
SMILES,Bim-Bcl-B,Bcl-XL Bim block,Bfl-1 Bim block,Bcl-W Bim block,Wee1 stabilizer,Bcl-2 Bim block,others
CC1(C)C2([N+](=O)[O-])CN3CC1([N+](=O)[O-])CN(C2)C3c1ccccn1 (stereo not given),.,.,.,.,-0.1,.,
CN1C2CCC1/C(=C/c1ccccn1)C(=O)/C2=C\c1ccccn1,-9.0,-5.0,5.0,-3.0,21.4*,1.0,
CC12CN3CC(C)(CN(C1)C3c1cccnc1)C2=O (stereo not given),-7.0,-1.0,-11.0,0.0,5.3,-7.0,
CC/C(=N\NC(=O)c1ccccc1)c1c(O)n(Cc2ccccc2)c(=O)[nH]c1=O,.,.,.,.,10.2*,.,
CN1CCN(c2ccc(N)cc2)CC1,61.0*,19.0,15.0,23.0,0.5,10.0,
CC(=O)Nc1ccccc1C(=O)C(=O)Nc1cccc(C(=O)N2CCC3(CC2)OCCO3)c1,-3.0,-10.0,-1.0,-8.0,1.1,-5.0,
O=[N+]([O-])/C=C1\NCCN1Cc1ccc(Cl)nc1,-12.0,-2.0,-2.0,-1.0,9.6*!,-9.0,
CC(NCc1ccc(Cl)cc1)C(O)c1ccccc1 (stereo not given),-1.0,-1.0,-8.0,0.0,8.9*,-1.0,
COc1ccccc1N1CCN(Cc2ccc(F)cc2)CC1,-3.0,-3.0,-2.0,-2.0,13.8*,0.0,Wee1 degr conf=2.9
Cc1ccsc1C(=O)C1CCCN(Cc2cnc(N)nc2)C1 (stereo not given),.,.,.,.,9.6*,.,
COc1ccc(N=Nc2c(O)[nH]c(=S)[nH]c2=O)cc1,-20.0,-3.0,5.0,3.0,9.8*,12.0,
CCN(CC)CCCN=Cc1c(O)n(-c2ccccc2F)c(=O)[nH]c1=O,-4.0,-2.0,-5.0,-1.0,36.2*,-9.0,Wee1 degr conf=-1.2
Cc1ccsc1C(=O)C1CCCN(Cc2cnn(C(C)C)c2)C1 (stereo not given),-3.0,-4.0,1.0,-2.0,-0.2,1.0,
O=c1c2ccccc2[nH]c(=S)n1-c1cccnc1,.,.,.,.,9.7*,.,
Cc1nn(C2CCOC(C)(C)C2)c2c1C(c1ccc3c(c1)OCO3)SCC(=O)N2 (stereo not given),-2.0,-5.0,-2.0,-1.0,11.2*,0.0,
Cc1ccc(C(=O)c2cc(Br)ccc2N)cc1,-4.0,-1.0,-7.0,-2.0,0.5,-5.0,
O=P1(NCc2ccco2)COc2ccccc2OC1,-8.0,-9.0,-23.0,-6.0,2.9,-11.0,
O=C1NC(=O)C2=Cc3ccc(O)cc3OC2(O)N1 (stereo not given),0.0,-1.0,0.0,-2.0,2.2,1.0,
COc1ccc(C2SCC(=O)Nc3c2c(C)nn3C2CCOC(C)(C)C2)cc1 (stereo not given),0.0,-3.0,0.0,-2.0,-0.3,-1.0,
CC12CN3CC(C)(CN(C1)C3c1ccco1)C2=O (stereo not given),6.0,3.0,4.0,3.0,9.3*,0.0,
Cc1ccc(-n2nc(C)c(C3C(C#N)=C(N)Oc4c3c(=O)oc3ccccc43)c2Cl)cc1 (stereo not given),1.0,0.0,0.0,0.0,1.9,-3.0,
Cc1ccc(/C=C2/C(=O)NC(=O)N(C)C2=O)cc1,-7.0,-8.0,-10.0,-6.0,8.9*,-4.0,
CCOc1ccc(Cl)cc1CNCCc1ccccc1F,.,.,.,.,-1.5,.,
